The text below walks through data of PubChem BioAssay.

The source made the active and inactive calls.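 How the source made its calls, unless noted: active means compounds that lower viability of the colon cancer cells in the luminescence readout, with no numeric limit stated; inactive means the rest.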

Assay [1] is described as follows: Wnt pathway potentiators raising nuclear beta-catenin – imaging, WNT3A-conditioned medium, mouse C2C12, NPC library, primary screen (AID 1117326; in the data active means nuclear beta-catenin stimulation mostly above about 4.2%, no sharp cut-off; inactive means mostly below about 10%; further: reference of the scale not given here). Conditions: stronger effect = higher value.
A short description of assay [2]: stimulators of insulin release from INS-1E, primary screen, cell-based, 5 mM glucose, NPC library (AID 1117329;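 active means compound raises insulin release from rat beta cells at 5 mM glucose, no numeric limit stated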; further: reference of the scale not given here). The following applies: rat INS-1E insulin secretion, at 10 µM, stronger effect = higher value.
Assay [3] in a line: growth inhibition of GSK3B-pretreated HCT116 cells – cell-based, CellTiter-Glo, 0.2 to 20 µM (AID 1117336;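 active means compounds lowering colon cancer cell viability after pretreatment blocking the GSK3B kinase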). Conditions: HCT116 viability after GSK3B inhibitor, at 20 µM, stronger effect = higher value. Background: In ATP-based viability assays light output follows the ATP content of the culture.
Assay [4] in a line: inhibition of endothelial tube formation, primary screen, imaging, VEGF stimulated, CD31 staining, tube area, NPC library (AID 1117340;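 active means compound that reduces growth-factor-driven endothelial tube area in a mixed cell culture, no cutoff stated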). Conditions: VEGF-stimulated ADSC/ECFC co-culture, at 10 µM, stronger effect = higher value.
The nature of assay [5]: GLP1 release stimulators, primary, NCI-H716, NPC library (AID 1117341;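 active means compound raises GLP1 secretion from the human gut endocrine cells, with no numeric limit stated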; further: reference of the scale not given here). Conditions: NCI-H716 cells, at 10 µM, stronger effect = higher value.
Assay [6] can be described thus: HCT116 colon cancer cell growth inhibition, primary screen, CellTiter-Glo luminescence, NPC library (AID 1117342;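 active means compounds that lower survival of HCT116 colon cancer cells in the luminescence readout, no numeric limit stated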). The following applies: at 20 µM (top of the series).
Assay [7] in a line: reduced SW480 viability measured with CellTiter-Glo, NPC library, primary (AID 1117343). The following applies: CellTiter-Glo luminescence; at 20 µM (top of the series).
Assay [8] is described as follows: NPC library primary testing for decreased DLD-1 cell viability via CellTiter-Glo (AID 1117346;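 active means compounds that lower survival of DLD-1 colon cancer cells in the luminescence readout, no cutoff given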). The following applies: DLD-1 viability, CellTiter-Glo luminescence; at 20 µM (top of the series).

`Nc1ncnc2c1ncn2CCOCP(=O)(O)O`: the nuclear beta-catenin stimulation in assay [1] (at 10 µM) is -0.6% (inactive); in assay [1] (stimulation, at 2 µM), 0.1%. Moreover, the insulin secretion stimulation in assay [2] was -2% (inactive). The viability decrease in assay [3] is -1.45% (inactive). Moreover, in assay [4], the tube area decrease was 11.2% (inactive). Also, in assay [5], the GLP1 secretion stimulation is 4% (inactive). In addition, in assay [6], the inhibition of viability was -1.5% (inactive). The viability decrease (inhibition) in assay [7] was 27.9% (inactive); in assay [8], 6.8% (inactive).

As for `NS(=O)(=O)c1ccc(NC(=O)CCC(=O)O)cc1`, the nuclear beta-catenin stimulation in assay [1] (at 10 µM) was -0.1% (inactive); in assay [1] (stimulation, at 2 µM), -0.3%. Also, the insulin secretion stimulation in assay [2] is -2.4% (inactive). For the same molecule, the viability decrease in assay [3] was -9.65% (inactive). For the same molecule, the tube area decrease in assay [4] is -1.3% (inactive). Also, the GLP1 secretion stimulation in assay [5] was 0.1% (inactive). For the same molecule, the inhibition of viability in assay [6] is -10.5% (inactive). Also, the viability decrease (inhibition) in assay [7] is -26.6% (inactive); in assay [8], -13.6% (inactive).

Consider `Nc1nc(=O)n([C@@H]2O[C@H](CO)[C@@H](O)[C@@H]2F)cc1I`, for which the nuclear beta-catenin stimulation in assay [1] (at 10 µM) was 8% (inactive); in assay [1] (stimulation, at 2 µM), 1.8%. In assay [2], the insulin secretion stimulation is 0.8% (inactive). For the same molecule, the viability decrease in assay [3] was 2.9% (inactive). Moreover, the tube area decrease in assay [4] was 74% (active). For the same molecule, the GLP1 secretion stimulation in assay [5] is -3.9% (inactive). In assay [6], the inhibition of viability was 23.7% (inactive). Moreover, the results for the viability decrease (inhibition) in assay [7] and in assay [8] were 32.2% (inactive) and 23.1% (inactive), respectively.

In the case of `C=CCNc1nc(NCC=C)nc(N2CCN(C(c3ccc(F)cc3)c3ccc(F)cc3)CC2)n1`, the nuclear beta-catenin stimulation was 0.3% (inactive) in assay [1] (at 10 µM) and -1% in assay [1] (stimulation, at 2 µM). For the same molecule, the insulin secretion stimulation in assay [2] is -0.6% (inactive). The viability decrease in assay [3] is 50.3% (active). Moreover, in assay [4], the tube area decrease is 17.9% (inactive). Besides, the GLP1 secretion stimulation in assay [5] was -3.9% (inactive). For the same molecule, the inhibition of viability in assay [6] was 49.1% (inactive). The viability decrease (inhibition) in assay [7] is 56.9% (active); in assay [8], 49.4% (inactive).

In the case of `Nc1nc(N)c(-c2ccccc2)s1`, the nuclear beta-catenin stimulation in assay [1] (at 10 µM) was 0.4% (inactive); in assay [1] (stimulation, at 2 µM), 2.2%. Besides, in assay [2], the insulin secretion stimulation is -2% (inactive). Moreover, the viability decrease in assay [3] was -1.63% (inactive). The tube area decrease in assay [4] is 16.7% (inactive). Also, the GLP1 secretion stimulation in assay [5] is 2.1% (inactive). Further, in assay [6], the inhibition of viability was 10.2% (inactive). In addition, the figures for the viability decrease (inhibition) in assay [7] and in assay [8] were 48.5% (inactive) and 2.53% (inactive), respectively.

`CC(=O)Oc1ccc(C2(c3ccc(OC(C)=O)cc3)Oc3ccccc3NC2=O)cc1`: the nuclear beta-catenin stimulation in assay [1] (at 10 µM) was 54.6% (active); in assay [1] (stimulation, at 2 µM), 9.3%. Besides, the insulin secretion stimulation in assay [2] was 19.9% (inactive). In assay [3], the viability decrease was 91.8% (active). Besides, the tube area decrease in assay [4] is 106% (active). In assay [5], the GLP1 secretion stimulation was 1.6% (inactive). For the same molecule, the inhibition of viability in assay [6] was 83.3% (active). Also, the viability decrease (inhibition) in assay [7] was 60.2% (active); in assay [8], 52.2% (active).

`CC1(C)OC[C@@H]2O[C@@]3(C(=O)O)OC(C)(C)O[C@H]3[C@@H]2O1`: the nuclear beta-catenin stimulation in assay [1] (at 10 µM) was -1.7% (inactive); in assay [1] (stimulation, at 2 µM), -0.3%. The insulin secretion stimulation in assay [2] is 4.8% (inactive). For the same molecule, the viability decrease in assay [3] was -3% (inactive). In addition, in assay [4], the tube area decrease is -12.4% (inactive). Also, the GLP1 secretion stimulation in assay [5] is -3.6% (inactive). Also, the inhibition of viability in assay [6] was -1.6% (inactive). Further, the viability decrease (inhibition) in assay [7] is 26.9% (inactive); in assay [8] it was 0.3% (inactive).

Take `COc1cc(O)cc(O)c1`: the nuclear beta-catenin stimulation in assay [1] (at 10 µM) was 1.6% (inactive); in assay [1] (stimulation, at 2 µM) it was -0.2%. Further, in assay [2], the insulin secretion stimulation is 4.5% (inactive). In assay [3], the viability decrease is -4.6% (inactive). The tube area decrease in assay [4] was 10.6% (inactive). For the same molecule, in assay [5], the GLP1 secretion stimulation was -9.8% (inactive). For the same molecule, the inhibition of viability in assay [6] is 7.93% (inactive). Besides, the viability decrease (inhibition) is 4% (inactive) in assay [7] and -9.1% (inactive) in assay [8].

On to `CC(C)(C)CC(=O)OCC(=O)[C@@]1(O)CC[C@H]2[C@@H]3CCC4=CC(=O)C=C[C@]4(C)[C@H]3[C@@H](O)C[C@@]21C`, for which the nuclear beta-catenin stimulation is 3% (inactive) in assay [1] (at 10 µM) and 0.9% in assay [1] (stimulation, at 2 µM). In assay [2], the insulin secretion stimulation is 0% (inactive). For the same molecule, the viability decrease in assay [3] is -93.8% (inactive). Besides, the tube area decrease in assay [4] was 10.8% (inactive). Also, in assay [5], the GLP1 secretion stimulation was 3.3% (inactive). The inhibition of viability in assay [6] was 20.7% (inactive). The viability decrease (inhibition) is 57.4% (active) in assay [7] and 13.2% (inactive) in assay [8].
